Measurements: PubChem BioAssay (Tox21)
“And” between values parts separate entries of the source, which are not always exact repeats. Equal values may be shown once. Inconclusive results are not listed. A call without a number means that no potency is given here. The source holds several records for some structures; these can differ, active in one and inactive in another. The source made the active and inactive calls. Unless noted, the call rests on the fitted dose curve; in most records, active means well fitted curve in the direction sought with a large enough effect in the repeat runs; inconclusive means weak or mixed curves; inactive means no such curve, though single readings can be large; an effect the other way counts as inactive or inconclusive.

Tested on: not listed separately
Experiment: qHTS assay to identify small molecule antagonists of the estrogen receptor alpha (ER-alpha) signaling pathway using the BG1 cell line (AID 743080; calls by dose curve; further: nearly all actives have a fitted effect of over 25% in size)
Conditions: BG1Luc4E2 ERE-luciferase antagonist mode, luminescence; series mostly up to 70.3 µM
Method in brief: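 Antagonist mode: compounds in DMSO were pinned onto BG1-Luc-4E2 cells alongside 17beta-estradiol agonist, incubated 21.5 h, and ERE-driven luciferase measured with ONE-Glo. Cytotoxicity was multiplexed using CellTiter-Fluor fluorescence.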
Potency means the concentration at half of the fitted maximal effect.

| SMILES | Potency |
| --- | --- |
| c1ccc(P(c2ccccc2)c2ccccc2)cc1 | inactive |
| CC(C)=CC1C(C(=O)OCc2coc(Cc3ccccc3)c2)C1(C)C (configuration not stated) | inactive |
| O=[N+]([O-])c1c(Cl)c(Cl)c(Cl)c(Cl)c1Cl | inactive |
| CC1(C)C(C=C(Cl)Cl)C1C(=O)OC(C#N)c1cccc(Oc2ccccc2)c1 (configuration not stated) | inactive |
| O=c1oc2ccccc2c(O)c1C(CC(O)c1ccc(-c2ccc(Br)cc2)cc1)c1ccccc1 (configuration not stated) | inactive |
| CCOc1cc(Oc2ccc(C(F)(F)F)cc2Cl)ccc1[N+](=O)[O-] | 31 µM (active) |
| Brc1ccc(Oc2cc(Br)c(Br)cc2Br)c(Br)c1 | inactive |
| c1nc[nH]n1 | inactive |
| CCC(C)c1cc([N+](=O)[O-])cc([N+](=O)[O-])c1O (configuration not stated) | inactive |
| C#CCOS(=O)OC1CCCCC1Oc1ccc(C(C)(C)C)cc1 (configuration not stated) | 9.7 µM (active) |
| CCCCNC(=O)n1c(NC(=O)OC)nc2ccccc21 | inactive |
| CCOC(=O)C(C)OC(=O)c1cc(Oc2ccc(C(F)(F)F)cc2Cl)ccc1[N+](=O)[O-] (configuration not stated) | 48.3 µM (active) |
| CCC(C)(c1ccc(O)cc1)c1ccc(O)cc1 | inactive |
| CCC(=O)O[C@H]1CC[C@H]2[C@@H]3CCC4=CC(=O)CC[C@]4(C)[C@H]3CC[C@]12C | inactive |
| CC(C)C(=O)OCC(C)(C)C(OC(=O)C(C)C)C(C)C (configuration not stated) | inactive |
| CNC(=O)Oc1cccc2c1OC(C)(C)O2 | inactive |

Tested on: not listed separately
Experiment: qHTS assay to identify small molecule antagonists of the estrogen receptor alpha (ER-alpha) signaling pathway using the BG1 cell line - cell viability counter screen (AID 743081);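 further: compound given together with 17beta-estradiol as the ER stimulus; nearly all actives have a fitted effect of over 45% in size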
Conditions: BG1Luc4E2 viability, CellTiter-Fluor, 22 h; series mostly up to 70.3 µM

| SMILES | Potency |
| --- | --- |
| O=[N+]([O-])c1ccc(O)c([N+](=O)[O-])c1 | 30.8 µM (active) and 30.6 µM (active) |
| N[C@@H](Cc1ccc(N(CCCl)CCCl)cc1)C(=O)O | inactive |
| c1ccc(P(c2ccccc2)c2ccccc2)cc1 | inactive |
| CCC(C)c1ccc(O)cc1 (configuration not stated) | inactive |
| CC(C)=CC1C(C(=O)OCc2coc(Cc3ccccc3)c2)C1(C)C (configuration not stated) | inactive |
| O=[N+]([O-])c1c(Cl)c(Cl)c(Cl)c(Cl)c1Cl | inactive |
| CC1(C)C(C=C(Cl)Cl)C1C(=O)OC(C#N)c1cccc(Oc2ccccc2)c1 (configuration not stated) | inactive |
| ClC1C(Cl)C(Cl)C(Cl)C(Cl)C1Cl (configuration not stated) | inactive |
| O=c1oc2ccccc2c(O)c1C(CC(O)c1ccc(-c2ccc(Br)cc2)cc1)c1ccccc1 (configuration not stated) | inactive |
| CCCCCc1cc(O)cc(O)c1 | inactive |
| CCOc1cc(Oc2ccc(C(F)(F)F)cc2Cl)ccc1[N+](=O)[O-] | inactive |
| Nc1ccc(-c2ccc(N)c(N)c2)cc1N | inactive |
| Brc1ccc(Oc2cc(Br)c(Br)cc2Br)c(Br)c1 | inactive |
| c1ccc(NNc2ccccc2)cc1 | inactive |
| CCC(CC)Nc1c([N+](=O)[O-])cc(C)c(C)c1[N+](=O)[O-] | inactive |
| CCCCN(CC)c1c([N+](=O)[O-])cc(C(F)(F)F)cc1[N+](=O)[O-] | inactive |
| Oc1ccc(-c2ccccc2)cc1 | inactive |
| c1nc[nH]n1 | inactive |
| CCC(C)c1cc([N+](=O)[O-])cc([N+](=O)[O-])c1O (configuration not stated) | inactive and 4.86 µM (active) |

| SMILES | Potency |
| --- | --- |
| C=CC(=O)OCCO | inactive |
| Cc1c(COC(=O)[C@@H]2[C@H](/C=C(\Cl)C(F)(F)F)C2(C)C)cccc1-c1ccccc1 | inactive |
| C#CCOS(=O)OC1CCCCC1Oc1ccc(C(C)(C)C)cc1 (configuration not stated) | 27.3 µM (active) |
| Cc1cc(Cl)ccc1OCCCC(=O)O | inactive |
| N#CCCCl | inactive |
| CC(C)N(C(=O)SCC(Cl)=C(Cl)Cl)C(C)C | inactive |
| Cc1cc(C)cc(C)c1 | inactive |
| O=C(CCl)c1ccccc1 | inactive |
| CCCCNC(=O)n1c(NC(=O)OC)nc2ccccc21 | inactive |
| CCOC(=O)C(C)OC(=O)c1cc(Oc2ccc(C(F)(F)F)cc2Cl)ccc1[N+](=O)[O-] (configuration not stated) | inactive |
| CCC(C)(c1ccc(O)cc1)c1ccc(O)cc1 | inactive |
| Cc1ccc(N)c(N)c1 | inactive |
| CC(C)(c1cc(Cl)c(O)c(Cl)c1)c1cc(Cl)c(O)c(Cl)c1 | inactive |
| CCC(=O)O[C@H]1CC[C@H]2[C@@H]3CCC4=CC(=O)CC[C@]4(C)[C@H]3CC[C@]12C | inactive |
| S=C1NCCN1 | inactive |
| CC(C)C(=O)OCC(C)(C)C(OC(=O)C(C)C)C(C)C (configuration not stated) | inactive |
| Oc1cc(Cl)ccc1Cl | inactive |
| CNC(=O)Oc1cccc2c1OC(C)(C)O2 | inactive |
| CCOc1cc(C=O)ccc1O | inactive |

Target: Aromatase (Homo sapiens) (UniProt P11511)
Experiment: qHTS assay to identify aromatase inhibitors (AID 743083); further: nearly all actives have a fitted effect of over 55% in size
Conditions: MCF-7 aro ERE, testosterone-driven ERE luciferase, 24 h; series mostly up to 70.3 µM

Chain of Aromatase (Homo sapiens) (P11511 whole entry, looked up): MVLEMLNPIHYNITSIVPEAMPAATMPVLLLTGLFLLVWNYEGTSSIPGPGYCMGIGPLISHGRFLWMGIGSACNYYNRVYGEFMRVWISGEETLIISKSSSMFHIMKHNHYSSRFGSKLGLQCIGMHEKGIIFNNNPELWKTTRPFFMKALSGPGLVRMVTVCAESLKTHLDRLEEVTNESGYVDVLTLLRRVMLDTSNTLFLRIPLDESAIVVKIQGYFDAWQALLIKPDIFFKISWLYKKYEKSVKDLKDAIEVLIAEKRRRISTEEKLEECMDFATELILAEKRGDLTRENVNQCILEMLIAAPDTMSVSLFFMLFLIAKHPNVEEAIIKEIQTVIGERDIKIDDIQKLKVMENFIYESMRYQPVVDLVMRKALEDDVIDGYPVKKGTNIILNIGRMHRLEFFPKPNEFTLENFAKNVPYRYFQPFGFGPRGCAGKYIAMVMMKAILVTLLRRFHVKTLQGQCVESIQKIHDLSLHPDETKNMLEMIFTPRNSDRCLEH

| SMILES | Potency |
| --- | --- |
| O=[N+]([O-])c1ccc(O)c([N+](=O)[O-])c1 | inactive |
| c1ccc(P(c2ccccc2)c2ccccc2)cc1 | inactive |
| CC(C)=CC1C(C(=O)OCc2coc(Cc3ccccc3)c2)C1(C)C (configuration not stated) | inactive |
| O=[N+]([O-])c1c(Cl)c(Cl)c(Cl)c(Cl)c1Cl | inactive and 61.1 µM (active) |
| CC1(C)C(C=C(Cl)Cl)C1C(=O)OC(C#N)c1cccc(Oc2ccccc2)c1 (configuration not stated) | inactive |
| ClC1C(Cl)C(Cl)C(Cl)C(Cl)C1Cl (configuration not stated) | inactive and 54.5 µM (active) |
| O=c1oc2ccccc2c(O)c1C(CC(O)c1ccc(-c2ccc(Br)cc2)cc1)c1ccccc1 (configuration not stated) | inactive |
| CCCCCc1cc(O)cc(O)c1 | inactive |
| CCOc1cc(Oc2ccc(C(F)(F)F)cc2Cl)ccc1[N+](=O)[O-] | inactive |
| Nc1ccc(-c2ccc(N)c(N)c2)cc1N | 6.09 µM (active) and inactive |
| Brc1ccc(Oc2cc(Br)c(Br)cc2Br)c(Br)c1 | inactive |
| CCCCN(CC)c1c([N+](=O)[O-])cc(C(F)(F)F)cc1[N+](=O)[O-] | inactive |
| Oc1ccc(-c2ccccc2)cc1 | inactive |
| c1nc[nH]n1 | inactive |
| CCC(C)c1cc([N+](=O)[O-])cc([N+](=O)[O-])c1O (configuration not stated) | inactive and 30.6 µM (active) |
| Cc1c(COC(=O)[C@@H]2[C@H](/C=C(\Cl)C(F)(F)F)C2(C)C)cccc1-c1ccccc1 | inactive |
| C#CCOS(=O)OC1CCCCC1Oc1ccc(C(C)(C)C)cc1 (configuration not stated) | 15.4 µM (active) and 6.86 µM (active) |
| Cc1cc(Cl)ccc1OCCCC(=O)O | inactive |
| O=C(CCl)c1ccccc1 | inactive |
| CCCCNC(=O)n1c(NC(=O)OC)nc2ccccc21 | inactive |
| CCOC(=O)C(C)OC(=O)c1cc(Oc2ccc(C(F)(F)F)cc2Cl)ccc1[N+](=O)[O-] (configuration not stated) | inactive |
| CCC(C)(c1ccc(O)cc1)c1ccc(O)cc1 | 61.1 µM (active) and inactive |
| CC(C)(c1cc(Cl)c(O)c(Cl)c1)c1cc(Cl)c(O)c(Cl)c1 | inactive |
| CCC(=O)O[C@H]1CC[C@H]2[C@@H]3CCC4=CC(=O)CC[C@]4(C)[C@H]3CC[C@]12C | inactive |
| S=C1NCCN1 | inactive |
| CC(C)C(=O)OCC(C)(C)C(OC(=O)C(C)C)C(C)C (configuration not stated) | inactive |
| Oc1cc(Cl)ccc1Cl | inactive |
| CNC(=O)Oc1cccc2c1OC(C)(C)O2 | inactive |
